In PubChem BioAssay (NCI) one finds growth inhibition data, which are given here for 40 molecules.

About 79,000 compounds went through this panel and 15% of them were active in at least one assay; those are over-represented in the sample as a whole. Active and inactive are the calls of the source. No stated cut-off is given here; in the data, active means growth inhibition above about 70%; inactive means the rest.

The first test in a line: NCI Yeast Anticancer Drug Screen. Data for the sgs1 mgt1 strain (AID 161).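 Further: 0% = growth of cultures given vehicle only.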 The settings on record: S. cerevisiae sgs1 mgt1 strain, at 50.0 µM, hits give high values. An outline of the steps:
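Inhibition of yeast growth, normalised to vehicle-treated controls, is reported for a strain bearing genetic alterations in DNA damage repair.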
Take `COC(=O)n1sc(SC)nc1=N`: the growth inhibition was -8.9% (inactive).
Consider `CC(=O)CC(=O)Nc1cccc(C)c1`, for which the growth inhibition was 2.8% (inactive).
On to `Cc1ccc(S(=O)(=O)N(Cc2cccc([N+](=O)[O-])c2)c2ccc(C(=O)O)cc2)cc1`, for which the growth inhibition is 0.8% (inactive).
For `COC(=O)/C=C(\S/C=C(/c1ccccc1)N1CCn2c(C(=O)c3ccccc3)c(C(=O)OC)c(C(=O)OC)c21)C(=O)OC`, the growth inhibition was 43.8% (inactive).
Consider `CCN(CC)C(=O)C1(C)NS(=O)(=O)c2ccccc2C1=O` (stereo not given), for which the growth inhibition is -4.15% (inactive).
In the case of `CC12CCC(=O)C=C1CCC1C2C(=O)CC2(C)C1CCC2(O)C(=O)Cn1c(=O)[nH]cc(F)c1=O` (stereo not given), the growth inhibition was 3.55% (inactive).
On to `CC(C)(C=O)OC(=O)c1cc([N+](=O)[O-])cc([N+](=O)[O-])c1`, for which the growth inhibition is 27.4% (inactive).
The same measure, in the same setting: the value for `Cc1ccc(NC(=O)Oc2ccc3ccccc3c2)cc1NC(=O)Oc1ccc2ccccc2c1` was -4.45% (inactive); that for `CN1CCCC1c1cccnc1.O=C(O)c1ccccc1O.O=C([O-])c1ccccc1[OH2+].O=C([O-])c1ccccc1[OH2+].[Mn+2]` (stereo not given) was -24.7% (inactive); that for `CCOC(=O)c1c(C)c2c(n1C)CCC(C(=O)OCC)C2=O` (stereo not given) was 10.3% (inactive).
As for `CC(C)C1CCC(=O)CC1`, the growth inhibition is -1% (inactive).
With `CCS(=O)c1ncc2cnccn12` (stereo not given), the growth inhibition was 15.4% (inactive).
With `NC(N)=Nc1nc2ccc(Cl)cc2[nH]1`, the growth inhibition is 22.8% (inactive).
For the molecule `Cc1c(CCO)sc[n+]1CC(=O)c1ccccc1`, the growth inhibition is -3.7% (inactive).
As to `Fc1ccc(N=Cc2ccc(C=Nc3ccc(F)cc3)cc2)cc1`, the growth inhibition is 18.7% (inactive).
On the same count and under the same terms, the value for `O=C(CC(=O)c1ccc(Cl)cc1)c1ccc(Cl)cc1` was -3.95% (inactive); that for `O=[N+]([O-])CC1=CCCCC1` was 25.9% (inactive).
On to `COC(=O)C(C(=O)C(=O)Nc1nc2ccc(OC)cc2s1)c1cnc2ccccc2n1` (stereo not given), for which the growth inhibition is -45% (inactive).
As for `O=c1oc2ccc(Cl)cc2c(OCCO)c1Cl`, the growth inhibition was -4.45% (inactive).
For the molecule `CCC(CC)OC(=O)Nc1cccc2ccccc12`, the growth inhibition was -5.75% (inactive).
On the same count and under the same terms, then `CN1CCC(O)(C(C)(C)C)CC1`, with 3.65% (inactive).
Regarding `CCOC(=O)C(NNc1ccccc1)C(=O)C(F)(F)F` (stereo not given), the growth inhibition was -9.3% (inactive).
Same read-out and setting: then `CN(C)Cc1cc(N=Nc2ccc(Cl)cc2)ccc1O`, with 19.4% (inactive); and `CN(C)N=Nc1c(Cl)cccc1Cl`, with -6.6% (inactive).
With `CC(=O)Nc1cccc(C)n1`, the growth inhibition is 1.6% (inactive).
On the same count and under the same terms, the value for `CC(CCCSC(=N)N)SC(=N)N` (stereo not given) was -0.3% (inactive).
Turning to `Cc1ccc(S(=O)(=O)Nc2ccc(S(C)(=O)=O)cc2)cc1`, the growth inhibition is -5.6% (inactive).
Consider `COc1cc2c(cc1OC)-c1ccc3cc4c(cc3c1N(C)C2)OCO4`, for which the growth inhibition was 9.8% (inactive).
For the molecule `C=CCOC(=O)c1c(Cl)c(Cl)c(Cl)c(Cl)c1C(=O)O`, the growth inhibition was 29.1% (inactive).
As to `O=C1NC(=O)C(c2ccc(Cl)cc2)N1` (stereo not given), the growth inhibition is -6.3% (inactive).
For the molecule `O=C(O)CCCCCC1=CCCCC1`, the growth inhibition was 20.9% (inactive).
Consider `CC(C)=CCC/C(C)=C\COC=O`, for which the growth inhibition is 18.9% (inactive).
Same read-out and setting: the value for `COc1cccc(-c2nnc(-c3cccc(OC)c3)o2)c1` was 16.6% (inactive).
On to `CCCCCCCCC(=O)OCC(=O)c1ccc(-c2ccccc2)cc1`, for which the growth inhibition is 3.35% (inactive).
On the same count and under the same terms, the value for `CCCCCCCCCCCCCCCCCCCCCCBr` was 16.8% (inactive); that for `C[Si](C)(C)C#CCOC=C1CC1` was -27.2% (inactive); that for `Cc1cc(Cl)ccc1N1C(=O)C(=O)C(c2nc3ccccc3s2)C(=O)C1=O` was 17.9% (inactive).
For the molecule `CCOC(=O)/C=C/SCCCC(=O)O`, the growth inhibition was 0.25% (inactive).
On the same count and under the same terms, then `Cc1cc(C)c(C(=O)c2cccc(Cl)c2)c(C)c1`, with 5.55% (inactive).
Still for that read-out and setting: the value for `O=NN(CCCl)C(=O)N(C1CCCCC1)C1CCCCC1` was 12.1% (inactive).

The nature of the next test: NCI Yeast Anticancer Drug Screen. Data for the cln2 rad14 strain (AID 165).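 Further: 0% = growth equal to vehicle treated cultures.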 Particulars: S. cerevisiae cln2 rad14 strain, at 50.0 µM, hits give high values. An outline of the steps: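 Test compounds were added to cln2 rad14 yeast cultures; inhibition of growth was then determined by comparison with vehicle treatment.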
For `COC(=O)n1sc(SC)nc1=N`, the growth inhibition was -14.3% (inactive).
As to `CC(=O)CC(=O)Nc1cccc(C)c1`, the growth inhibition is 5.3% (inactive).
With `Cc1ccc(S(=O)(=O)N(Cc2cccc([N+](=O)[O-])c2)c2ccc(C(=O)O)cc2)cc1`, the growth inhibition is -12.7% (inactive).
For `COC(=O)/C=C(\S/C=C(/c1ccccc1)N1CCn2c(C(=O)c3ccccc3)c(C(=O)OC)c(C(=O)OC)c21)C(=O)OC`, the growth inhibition is 11.4% (inactive).
With `CCN(CC)C(=O)C1(C)NS(=O)(=O)c2ccccc2C1=O` (stereo not given), the growth inhibition was -31.9% (inactive).
On to `CC12CCC(=O)C=C1CCC1C2C(=O)CC2(C)C1CCC2(O)C(=O)Cn1c(=O)[nH]cc(F)c1=O` (stereo not given), for which the growth inhibition is 5.65% (inactive).
Consider `CC(C)(C=O)OC(=O)c1cc([N+](=O)[O-])cc([N+](=O)[O-])c1`, for which the growth inhibition was 29.8% (inactive).
As to `Cc1ccc(NC(=O)Oc2ccc3ccccc3c2)cc1NC(=O)Oc1ccc2ccccc2c1`, the growth inhibition was -86.5% (inactive).
Same read-out and setting: then `CN1CCCC1c1cccnc1.O=C(O)c1ccccc1O.O=C([O-])c1ccccc1[OH2+].O=C([O-])c1ccccc1[OH2+].[Mn+2]` (stereo not given), with -30.7% (inactive).
Take `CCOC(=O)c1c(C)c2c(n1C)CCC(C(=O)OCC)C2=O` (stereo not given): the growth inhibition was 11.4% (inactive).
Turning to `CC(C)C1CCC(=O)CC1`, the growth inhibition was -12.2% (inactive).
Same read-out and setting: then `CCS(=O)c1ncc2cnccn12` (stereo not given), with -17.8% (inactive); and `NC(N)=Nc1nc2ccc(Cl)cc2[nH]1`, with -4.3% (inactive); and `Cc1c(CCO)sc[n+]1CC(=O)c1ccccc1`, with 1.55% (inactive).
The same measure, in the same setting: the value for `Fc1ccc(N=Cc2ccc(C=Nc3ccc(F)cc3)cc2)cc1` was 10.2% (inactive); that for `O=C(CC(=O)c1ccc(Cl)cc1)c1ccc(Cl)cc1` was 0.35% (inactive); that for `O=[N+]([O-])CC1=CCCCC1` was 4.05% (inactive).
On to `COC(=O)C(C(=O)C(=O)Nc1nc2ccc(OC)cc2s1)c1cnc2ccccc2n1` (stereo not given), for which the growth inhibition is 22.6% (inactive).
On to `O=c1oc2ccc(Cl)cc2c(OCCO)c1Cl`, for which the growth inhibition is -0.5% (inactive).
For the molecule `CCC(CC)OC(=O)Nc1cccc2ccccc12`, the growth inhibition is -55% (inactive).
Turning to `CN1CCC(O)(C(C)(C)C)CC1`, the growth inhibition is 10.9% (inactive).
The same measure, in the same setting: then `CCOC(=O)C(NNc1ccccc1)C(=O)C(F)(F)F` (stereo not given), with -18.8% (inactive); and `CN(C)Cc1cc(N=Nc2ccc(Cl)cc2)ccc1O`, with 14.8% (inactive).
Same read-out and setting: then `CN(C)N=Nc1c(Cl)cccc1Cl`, with -13% (inactive); and `CC(=O)Nc1cccc(C)n1`, with -71.8% (inactive).
Turning to `CC(CCCSC(=N)N)SC(=N)N` (stereo not given), the growth inhibition is 24.2% (inactive).
For `Cc1ccc(S(=O)(=O)Nc2ccc(S(C)(=O)=O)cc2)cc1`, the growth inhibition was -36.4% (inactive).
`COc1cc2c(cc1OC)-c1ccc3cc4c(cc3c1N(C)C2)OCO4`: the growth inhibition is -4.65% (inactive).
As to `C=CCOC(=O)c1c(Cl)c(Cl)c(Cl)c(Cl)c1C(=O)O`, the growth inhibition is 25.9% (inactive).
The same measure, in the same setting: the value for `O=C1NC(=O)C(c2ccc(Cl)cc2)N1` (stereo not given) was -5.3% (inactive).
On to `O=C(O)CCCCCC1=CCCCC1`, for which the growth inhibition is 19.2% (inactive).
Regarding `CC(C)=CCC/C(C)=C\COC=O`, the growth inhibition was 6.45% (inactive).
For the molecule `COc1cccc(-c2nnc(-c3cccc(OC)c3)o2)c1`, the growth inhibition is 1.95% (inactive).
On the same count and under the same terms, then `CCCCCCCCC(=O)OCC(=O)c1ccc(-c2ccccc2)cc1`, with -7.85% (inactive); and `CCCCCCCCCCCCCCCCCCCCCCBr`, with 21.4% (inactive).
As to `C[Si](C)(C)C#CCOC=C1CC1`, the growth inhibition was 9.15% (inactive).
`Cc1cc(Cl)ccc1N1C(=O)C(=O)C(c2nc3ccccc3s2)C(=O)C1=O`: the growth inhibition was -6.1% (inactive).
Regarding `CCOC(=O)/C=C/SCCCC(=O)O`, the growth inhibition is -22.8% (inactive).
Take `Cc1cc(C)c(C(=O)c2cccc(Cl)c2)c(C)c1`: the growth inhibition is -56.9% (inactive).
Regarding `O=NN(CCCl)C(=O)N(C1CCCCC1)C1CCCCC1`, the growth inhibition is 3.35% (inactive).
